Tests used:
[1] = test system: Vero E6 infected with SARS-CoV-2; assay: morphology score (similarity to uninfected cells); higher = more like uninfected cells; conditions: 24 h
[2] = test system: Vero E6 infected with SARS-CoV-2; assay: SARS-CoV-2 infection rate relative to infected DMSO; higher = more infection, active = 60 or less; conditions: 24 h

Row | SMILES | morphology score [1] | SARS-CoV-2 infection rate [2]
1 | CN(C(=O)CN(CCO)CC(=O)N(C)C(C)(C)Cc1ccccc1)C(C)(C)Cc1ccccc1 [oxethazaine] (10 µM) | -0.169 | 102% (inactive)
2 | CCN(CC)CCCCC1CCN(CC(=O)N2c3ccccc3C(=O)Nc3cccnc32)CC1 (10 µM) | 0.0682 | 108% (inactive)
3 | COc1ccc2[nH]cc(CCNC(C)=O)c2c1 [melatonin] (10 µM) | 0.0444 | 105% (inactive)
4 | CC[C@H](NC(=O)c1c(C)c(-c2ccccc2)nc2ccccc12)c1ccccc1 (10 µM) | 0.0423 | 101% (inactive)
5 | CC(C)(F)C[C@H](N[C@@H](c1ccc(-c2ccc(S(C)(=O)=O)cc2)cc1)C(F)(F)F)C(=O)NC1(C#N)CC1 [odanacatib] (10 µM) | 0.161 | 96.5% (inactive)
6 | CCN(c1cc(-c2ccc(CN3CCOCC3)cc2)cc(C(=O)NCc2c(C)cc(C)[nH]c2=O)c1C)C1CCOCC1 [tazemetostat] (10 µM) | 0.0658 | 104% (inactive)
7 | O=C(O)c1ccc(-c2c[nH]c3ncc(-c4ccccc4)cc23)cc1C1CCCC1 (10 µM) | 0.309 | 89.5% (inactive)
8 | CN[C@@H]1[C@@H](O)[C@@H](O[C@@H]2[C@@H](O)[C@H](O[C@H]3O[C@H](CN)[C@@H](O)[C@H](O)[C@H]3O)[C@@H](N)C[C@H]2NC(=O)[C@@H](O)CN)OC[C@]1(C)O [isepamicin] (10 µM) | 0.0671 | 109% (inactive)
9 | CCS(=O)(=O)N(Cc1cccnc1)c1cccc(-c2ccc(C#N)cc2)c1 (10 µM) | 0.372 | 87% (inactive)

Reference: the supplement of paper PMC13380429
